# The supplement of paper PMC10037445
# Whole data set: some 2,900 compounds, median “IRF Lucia reporter activity, fold change vs agonist alone” near 0.9, cut for the highest 2% near 2.8. What follows is part of a selection rich in the highest values, with near analogues and random picks from the rest.
# Legend:
# [1] = tested on: RAW-Dual; assay: IRF Lucia reporter activity, fold change vs agonist alone; cytotoxicity flag (confluency mask): cytotoxic (confluency <70% of control); higher = enhanced IRF activity
# How it was run: (§1)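 RAW-Dual macrophages were seeded in DMEM at 50,000 cells/well in 384-well plates, given 50 nL of library stock by pin tool, and given a PRR agonist 1 h later. Plates were held at 37 °C, 5% CO2 for 20 hours, after which supernatant was read for IRF by QuantiLuc luminescence and for NF-κB by QuantiBlue absorbance at 620 nm. Reporter activity is expressed as fold change over wells that received agonist alone. A well was called cytotoxic when IncuCyte confluency fell below 70% of agonist controls in both mask sets.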
# [2] = tested on: RAW-Dual; assay: IRF Lucia reporter activity, fold change vs agonist alone; cytotoxicity flag (confluency mask): not cytotoxic; higher = enhanced IRF activity
# How it was run: as §1
# [3] = tested on: RAW-Dual; assay: IRF Lucia reporter activity, fold change vs agonist alone; higher = enhanced IRF activity; details: agonist: MPLA (TLR4) […]
# How it was run: as §1
# [4] = agonist: 3'3'-cGAMP (STING) 10 ug/mL
# [5] = library stock concentration (final ~1000-fold dilution): 10 mM, cytotoxicity flag (confluency mask): not cytotoxic
# [6] = library stock concentration (final ~1000-fold dilution): 10 mM, cytotoxicity flag (confluency mask): cytotoxic (confluency <70% of control)
smiles,measurement,setting,value
COCCNCCc1cccc(Nc2ncc3c(n2)-c2ccccc2C(c2ccccc2F)C3)c1 (stereo not given) (library stock concentration (final ~1000-fold dilution): 10 mM),IRF Lucia reporter activity,[1]; [4],0.0166
same,IRF Lucia reporter activity,[1]; agonist: LPS (TLR4) 0.1 ug/mL,0.159
CN1CCC(c2c(O)cc(O)c3c(=O)cc(-c4ccccc4Cl)oc23)C1CO.Cl (stereo not given) (library stock concentration (final ~1000-fold dilution): 10 mM),IRF Lucia reporter activity,[1]; [4],0.00862
same,IRF Lucia reporter activity,[1]; agonist: LPS (TLR4) 0.1 ug/mL,0.0242
CN(CC1COCCO1)S(=O)(=O)Nc1ccc2ccc3ncc(-c4cnn(C)c4)cc3c(=O)c2c1 (stereo not given) (library stock concentration (final ~1000-fold dilution): 10 mM),IRF Lucia reporter activity,[2]; [4],0.306
same,IRF Lucia reporter activity,[2]; agonist: LPS (TLR4) 0.1 ug/mL,0.736
CN(CC1COCCO1)S(=O)(=O)Nc1ccc2ccc3ncc(-c4cnn(C)c4)cc3c(=O)c2c1 (stereo not given),IRF Lucia reporter activity,[3]; [5],0.63
COC(=O)C1=COC(OC2OC(CO)C(O)C(O)C2O)C2C1CC(O)C2C (stereo not given) (library stock concentration (final ~1000-fold dilution): 10 mM),IRF Lucia reporter activity,[2]; [4],1.08
same,IRF Lucia reporter activity,[2]; agonist: LPS (TLR4) 0.1 ug/mL,1.3
COC(=O)C1=COC(OC2OC(CO)C(O)C(O)C2O)C2C1CC(O)C2C (stereo not given),IRF Lucia reporter activity,[3]; [5],1.12
CCCc1cc(C)[nH]c(=O)c1CNC(=O)c1cc(-c2ccc(N3CCN(C)CC3)nc2)nc2c1cnn2C(C)C (library stock concentration (final ~1000-fold dilution): 10 mM),IRF Lucia reporter activity,[2]; [4],0.763
same,IRF Lucia reporter activity,[2]; agonist: LPS (TLR4) 0.1 ug/mL,1.35
CCN(C)S(=O)(=O)Nc1ccc(F)c(C(=O)c2c[nH]c3ncc(-c4cnc(C5CC5)nc4)cc23)c1F (library stock concentration (final ~1000-fold dilution): 10 mM),IRF Lucia reporter activity,[2]; [4],0.0563
same,IRF Lucia reporter activity,[2]; agonist: LPS (TLR4) 0.1 ug/mL,0.409
Cc1c(-c2ccccc2)oc2c(C(=O)OCCN3CCCCC3)cccc2c1=O.Cl,IRF Lucia reporter activity,"[3]; library stock concentration (final ~1000-fold dilution): 10 mM water, cytotoxicity flag (confluency mask): not cytotoxic",1.29
Cc1ccc2c(=O)c3cccc(CC(=O)O)c3oc2c1C,IRF Lucia reporter activity,[3]; [5],0.965
Cc1c(-c2ccccc2)oc2c(C(=O)OCCN3CCCCC3)cccc2c1=O.Cl (library stock concentration (final ~1000-fold dilution): 10 mM water),IRF Lucia reporter activity,[2]; [4],1.09
same,IRF Lucia reporter activity,[2]; agonist: LPS (TLR4) 0.1 ug/mL,0.892
Cc1ccc2c(=O)c3cccc(CC(=O)O)c3oc2c1C (library stock concentration (final ~1000-fold dilution): 10 mM),IRF Lucia reporter activity,[2]; [4],1.08
same,IRF Lucia reporter activity,[2]; agonist: LPS (TLR4) 0.1 ug/mL,6.08
CCC(=O)N1CCC(Nc2ncnc3c2CN(c2cnc(OC)c(C(F)(F)F)c2)CC3)C1 (stereo not given) (library stock concentration (final ~1000-fold dilution): 10 mM),IRF Lucia reporter activity,[2]; [4],0.908
same,IRF Lucia reporter activity,[2]; agonist: LPS (TLR4) 0.1 ug/mL,0.847
CCC1(O)C(=O)OCc2c1cc1n(c2=O)Cc2cc3c(CN(C)C)c(O)ccc3nc2-1.Cl (stereo not given) (library stock concentration (final ~1000-fold dilution): 10 mM),IRF Lucia reporter activity,[1]; [4],2.13
same,IRF Lucia reporter activity,[1]; agonist: LPS (TLR4) 0.1 ug/mL,2.49
CCC1(O)C(=O)OCc2c1cc1n(c2=O)Cc2cc3c(CN(C)C)c(O)ccc3nc2-1.Cl (stereo not given),IRF Lucia reporter activity,[3]; [6],3.1
CCc1c2c(nc3ccc(OC(=O)N4CCC(N5CCCCC5)CC4)cc13)-c1cc3c(c(=O)n1C2)COC(=O)C3(O)CC.Cl.O.O.O (stereo not given),IRF Lucia reporter activity,[3]; [5],1.15
CCC1(O)C(=O)OCc2c1cc1n(c2=O)Cc2cc3cc(O)ccc3nc2-1 (stereo not given),IRF Lucia reporter activity,[3]; [6],2.58
same,IRF Lucia reporter activity,[3]; [5],1.03
CCC1(O)C(=O)OCc2c1cc1n(c2=O)Cc2cc3c(CN(C)C)c(O)ccc3nc2-1 (stereo not given) (library stock concentration (final ~1000-fold dilution): 10 mM),IRF Lucia reporter activity,[2]; [4],2.77
same,IRF Lucia reporter activity,[2]; agonist: LPS (TLR4) 0.1 ug/mL,3.25
CCc1c2c(nc3ccc(O)cc13)-c1cc3c(c(=O)n1C2)COC(=O)C3(O)CC (stereo not given),IRF Lucia reporter activity,[3]; [5],1.65
CCc1c2c(nc3ccc(OC(=O)N4CCC(N5CCCCC5)CC4)cc13)-c1cc3c(c(=O)n1C2)COC(=O)C3(O)CC.Cl.O.O.O (stereo not given) (library stock concentration (final ~1000-fold dilution): 10 mM),IRF Lucia reporter activity,[2]; [4],0.87
same,IRF Lucia reporter activity,[2]; agonist: LPS (TLR4) 0.1 ug/mL,1.1
CCc1c2c(nc3ccc(O)cc13)-c1cc3c(c(=O)n1C2)COC(=O)C3(O)CC (stereo not given) (library stock concentration (final ~1000-fold dilution): 10 mM),IRF Lucia reporter activity,[2]; [4],1.24
same,IRF Lucia reporter activity,[2]; agonist: LPS (TLR4) 0.1 ug/mL,1.29
CCC1(O)C(=O)OCc2c1cc1n(c2=O)Cc2cc3cc(O)ccc3nc2-1 (stereo not given) (library stock concentration (final ~1000-fold dilution): 10 mM),IRF Lucia reporter activity,[2]; [4],0.975
same,IRF Lucia reporter activity,[2]; agonist: LPS (TLR4) 0.1 ug/mL,0.604
same,IRF Lucia reporter activity,[1]; [4],2.36
same,IRF Lucia reporter activity,[1]; agonist: LPS (TLR4) 0.1 ug/mL,1.76
COc1ccc2cc1Oc1ccc(cc1)CC1c3cc(c(OC)cc3CCN1C)Oc1c(OC)c(OC)cc3c1C(C2)N(C)CC3 (stereo not given),IRF Lucia reporter activity,[3]; [5],1.07
